Experimental data taken from ChEMBL document CHEMBL4888484, “Replenishing the malaria drug discovery pipeline: Screening and hit evaluation of the MMV Hit Generation Library 1 (HGL1) against asexual blood stage Plasmodium falciparum ,using a nano luciferase reporter read-out” (2022).
Among all 4,800 compounds or so, about 410 (8.5%) showed an effect of 50% or more. The list comes from a sample in which strong results are over-represented; it also holds similar structures and randomly drawn compounds.

tested on: Plasmodium falciparum; assay: Confirmatory screen in NF54 pLDH assay, in single point, at 2uM, 72h; assay type: functional, Erythrocyte; conditions: timepoint 72 hour

Point of comparison: `CCn1cc(-c2nc(-c3ccccc3C)no2)c(=O)c2cc(F)c(N3CCCCC3)cc21`, “% Inhibition” value 42%. Against it:
- O=C(N[C@@H]1CC=C(c2ccc(F)cc2)CC1)c1nc2n(n1)CCCN2 — lower, 10%
- c1ccc2[nH]c(Nc3nc4ccccc4s3)nc2c1 — lower, 14%
- COc1ccc(CNC(=N)NS(=O)(=O)c2ccc(OC)c(OC)c2)c(OC)c1 — lower, 11%
- Cc1cc(Br)ccc1CNC(=O)CN1CCCCC1=O — lower, 13%
- O=C(Nc1[nH]c(=O)ncc1F)c1cc(F)c(F)cc1Br — higher, 86%
- O=C(Nc1[nH]c(=O)ncc1F)c1cccc2ccccc12 — higher, 72%
- Cn1ccc(NC(=O)c2cccc3ccccc23)n1 — lower, 4%
- COc1cc(C(=O)Nc2[nH]c(=O)ncc2F)ccc1Cl — higher, 68%
- COc1ccc(C(=O)Nc2ccc3c(c2)C(=O)Nc2cccnc2O3)cc1OC — lower, 26%
- O=C1c2ccccc2C(c2ccc(NC(=O)c3cccc4ccccc34)cc2)(c2ccc(NC(=O)c3cccc4ccccc34)cc2)c2ccccc21 — the same, 42%
- O=C(Nc1ccccc1-c1nnc[nH]1)c1ccc(F)c(Cl)c1 — lower, 2%
- COc1cc2c(cc1-c1cccnc1)CCC(=O)N2C — lower, -22%
- CCc1c[nH]c(CNC(=O)C2(C(=O)NC3CC3)CCC2)n1 — lower, 7%
- CCC[C@H](C)c1nc(N2CCN(C(=O)Cc3ccc(OC)cc3)CC2)c2cnn(-c3ccccc3)c2n1 — lower, 9%
- CC(=O)Nc1ccc(-c2cn3c4ccccc4ccc3[n+]2C)cc1 — higher, 67%
- CC(=O)c1ccc(NC(=O)Cn2c(-c3ccccc3)nc(C)cc2=O)cc1 — lower, 10%
- CC(=O)Nc1ccc(NC(=O)CCC(C)C)cc1 — lower, -6%
- CCOc1cccc2c1OC1(C)C(C(=O)Nc3ccc(C)cc3C)C2NC(=O)N1c1ccccc1 (stereo not drawn) — lower, -7%
- O=C1[C@@H]2C[C@@H](CN2C(=O)c2cncnc2)Oc2ccccc2N1Cc1cccnc1 — lower, 6%
- O=C(O)C[C@H](NC(=O)c1cscn1)c1ccc(Cl)s1 — lower, -23%
- O=S(=O)(c1cccnc1)N(CC1CCCCC1)c1cnccn1 — lower, 10%
- COc1cc(NC(=O)c2cc(-c3cccc4ccccc34)[nH]n2)cc(OC)c1OC — lower, 10%
- COc1ccc2cccc(NC(=O)c3cc(-c4cc(OC)c(OC)c(OC)c4)n[nH]3)c2n1 — higher, 51%
- COc1ccc(-c2cc(C(=O)Nc3ncc[nH]3)n[nH]2)cc1OC — lower, 22%
- Cc1ccnc2nc(C(=O)N(CC3CC3)CC(F)(F)F)nn12 — lower, 10%
- Oc1cccc(CN[C@H]2CCCc3occc32)c1Cl — higher, 83%
- CC(O)CC(C)(C)CNC1CCCc2occc21 (stereo not drawn) — lower, -9%
- O=C(N[C@H]1CCCc2occc21)c1ccco1 — lower, 7%
- CCOC(=O)Oc1c(OC)cc(C(=O)Nc2ccc3c(c2)sc(=O)n3C)cc1OC — lower, 15%
- CCOc1cc(C(=O)Nc2ccc3nc4c(c(Nc5ccc(OC)c(OC)c5)c3c2)CCCC4)cc(OCC)c1OCC — higher, 103%
- COc1ccc(Nc2nc(C(=O)Nc3ncc(C)s3)cs2)cc1OC — lower, 13%
- COC(=O)c1cc(S(=O)(=O)NCCc2csc(C)n2)cc(F)c1F — lower, -8%
- CCN(C(=O)[C@H]1CCN(C)[C@@H](C)C1)C1CCCC1 — lower, 11%
- Cc1cn(Cc2ncc(C(F)(F)F)cc2Cl)c(=O)[nH]c1=O — lower, -18%
- N#Cc1ccc(NC(=O)[C@](F)(OC(F)(F)C(F)(F)C(F)(F)F)C(F)(F)F)cc1 — lower, -2%
- CN(Cc1ccc(-c2ccccc2)cc1)c1cc([C@H]2C[C@@H](N)C2)nc(N)n1 — higher, 54%
- Cc1cc(CN(C)c2cc(C3CC3)nc(N(C)Cc3cc(C)on3)n2)no1 — lower, -11%
- CC(=O)N1c2c(C)cccc2[C@@H](C)CC1(C)C — lower, 16%
- CCc1ccc(NC(=O)Cn2c(=O)ncc3cc(S(=O)(=O)N4CCCC[C@@H]4C)ccc32)cc1 — lower, 11%
- CC(C)C[C@@H]1N[C@H](C(=O)NCCN(C)C)Cc2c[nH]c3cccc1c23 — lower, -19%
- Cc1cc2nc(C(=O)NC3CCN(Cc4ccccc4)CC3)c(=O)n(C)c2cc1C — lower, -6%
- Cc1cc(C(=O)Nc2nc(-c3ccc4c(c3)CCC4)n[nH]2)no1 — lower, 7%
- CCn1cc(C(=O)O)c(=O)c2cc(F)c(N3CCN(S(=O)(=O)c4ccccc4)CC3)cc21 — lower, -6%
- CCn1cc(C#N)c(=O)c2cc(F)c(N3CCN(Cc4ccccc4)CC3)cc21 — higher, 78%
- Cc1ccc(S(=O)(=O)Cc2nc(-c3ccc(C(=O)Nc4c(C)cccc4C)cc3)oc2C)cc1 — lower, 13%
- CCNC(=O)c1ccc(-c2nc(CS(=O)(=O)c3ccccc3)c(C)o2)cc1 — lower, -10%
- Cc1cccc(-c2nc(C[N+]3(Cc4nc(-c5cccc(C)c5)oc4C)CCCC3)c(C)o2)c1 — higher, 55%
- COc1cccc2c(=O)c3c([nH]c12)CCN(CC(=O)NCc1ccccc1Cl)C3 — lower, 37%
- COc1ccc(CN(Cc2ccncc2)CC2CCN(C3CCN(C)CC3)CC2)c(F)c1 — higher, 93%
- c1cc(CN2CCN(C3CCCCCC3)CC2)ccn1 — lower, -17%
- O=S1(=O)CCN(C2CCN(Cc3c(F)cccc3F)CC2)CC1 — lower, 14%
- c1ccc(N2CCN(C3CCN(Cc4ccncc4)CC3)CC2)cc1 — lower, -2%
- CN1CCC(N2CCC(CN(Cc3ccncc3)Cc3c(F)cccc3Cl)CC2)CC1 — higher, 99%
- Cc1ccc(C)c(NC(=O)N2CC(n3cnnc3-c3ccccc3)C2)c1 — lower, 0%
- c1ccc(CCc2nnc3n2CCOC3)cc1 — lower, 3%
- COCc1cc2nn(CC(=O)Nc3ccc4c(c3)OCO4)c(=O)n2c(-c2ccccc2)n1 — lower, 12%
- Cc1ccc(CNC(=O)[C@@H](C)C2CCOCC2)cc1C — lower, 7%
- Cc1ccc(-c2nn3c([C@H]4CCCN(C)C4)nnc3s2)cc1C — lower, -8%
- O=C1NC2(CCCC2)Nc2ccccc21 — lower, 2%
- Cc1cc(=O)n2ncc(C(=O)Nc3ccc(F)cc3F)c2[nH]1 — lower, 10%
- COc1ccc(N(C)S(=O)(=O)c2ccsc2-c2nc(-c3cccnc3)no2)cc1Cl — lower, -2%
- CC(C)(C)N(CC(N)=O)CC(=O)NC(=O)NC1CCCCC1 — lower, 8%
